Assay outcomes: PubChem BioAssay, National Center for Advancing Translational Sciences (NCATS)
This is a sample that favours compounds with a hit; in the whole collection about 2.4% have one here.
Pol beta inh: qHTS Assay for Inhibitors of DNA Polymerase Beta. P06746. Pol beta primer extension/strand displacement, fluorescence kinetic. Potency, µM (top dose mostly 114 µM), without a hit: at the highest dose activity change, negative = inhibition, most hits filed as inhibitors. 1.3% of 340,000 active; also: % is scaled to controls: 0 for no effect and ±100 for the full control effect
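Reaction started by 50 nM substrate onto compound-treated Pol beta (10 nM, 15 min preincubation, room temperature); plates read at 0 min and 10 min. Normalized concentration-effect data fitted by four-parameter Hill equation.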
Pol iota inh: qHTS for Inhibitors of Polymerase Iota. DNA polymerase iota (Homo sapiens), Q9UNA4. 1% of 390,000 active. Potency, µM (highest dose often 115 µM), for inactives: top-dose activity, negative = inhibition, usual class: inhibitors. AID 588590, 2011. Pol iota fluorescent replication assay, 10 min
Target sequence (Q9UNA4 whole entry, looked up): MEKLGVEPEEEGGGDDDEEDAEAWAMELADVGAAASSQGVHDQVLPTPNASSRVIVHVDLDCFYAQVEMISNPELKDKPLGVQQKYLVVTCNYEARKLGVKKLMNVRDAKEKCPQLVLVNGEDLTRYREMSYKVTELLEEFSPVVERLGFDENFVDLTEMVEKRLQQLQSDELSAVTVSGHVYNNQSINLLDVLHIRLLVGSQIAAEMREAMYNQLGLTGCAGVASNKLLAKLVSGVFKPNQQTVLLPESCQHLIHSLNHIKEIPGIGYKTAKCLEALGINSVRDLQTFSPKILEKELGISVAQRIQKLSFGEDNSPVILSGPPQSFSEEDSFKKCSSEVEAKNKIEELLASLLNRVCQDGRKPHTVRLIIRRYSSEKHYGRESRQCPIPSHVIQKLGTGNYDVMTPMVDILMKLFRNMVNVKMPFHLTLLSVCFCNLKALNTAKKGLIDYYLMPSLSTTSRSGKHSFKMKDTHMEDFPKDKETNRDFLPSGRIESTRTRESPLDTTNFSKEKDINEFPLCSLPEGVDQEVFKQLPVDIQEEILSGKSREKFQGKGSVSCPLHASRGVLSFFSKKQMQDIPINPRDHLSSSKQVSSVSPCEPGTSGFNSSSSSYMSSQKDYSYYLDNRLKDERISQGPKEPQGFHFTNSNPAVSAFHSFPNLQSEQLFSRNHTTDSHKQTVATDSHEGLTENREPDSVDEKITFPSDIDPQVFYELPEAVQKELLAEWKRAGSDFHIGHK
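Fluorescent replication assay read twice, at 0 min and 10 min after adding 50 nM (final) substrate. Enzyme (10 nM) and compounds were first incubated 15 min at room temperature; enzyme-free buffer wells were negative controls.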
POLK inh: qHTS for Inhibitors of Polymerase Kappa; DNA polymerase kappa (Homo sapiens), Q9UBT6; purified Pol kappa, fluorescent DNA synthesis assay, 10 min; Potency, µM (top dose mostly 107 µM), for inactives: top-dose activity, negative = inhibition, hits mostly inhibitors; 0.53% of 400,000 active; AID 588579, 2011; also: % is scaled to controls: 0 for no effect and ±100 for the full control effect
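Kinetic fluorescence screen: compound preincubated 15 min RT with 10 nM enzyme; 50 nM substrate (final) initiates; reads at 0/10 min.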
TDP1 inh: qHTS Assay for Inhibitors of Tyrosyl-DNA Phosphodiesterase (TDP1); Potency, µM (series often up to 130 µM), without a hit: top-dose activity change, negative = inhibition, actives largely listed as inhibitors; recombinant TDP1, AlphaScreen DNA substrate cleavage; 0.28% of 350,000 active; Tyrosyl-DNA phosphodiesterase 1 (Homo sapiens), Q9NUW8; also: % is scaled to controls: 0 for no effect and ±100 for the full control effect; nearly all actives have a fitted effect of over 40% in size
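Signal: AlphaScreen proximity between streptavidin donor and anti-FITC acceptor beads on intact substrate. Reaction: Tdp1 1 nM, substrate 15 nM final, 5 min RT after 15 min compound preincubation.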
POLH inh: qHTS for Inhibitors of Polymerase Eta; DNA polymerase eta (Homo sapiens), Q9Y253; recombinant Pol eta, fluorescent DNA replication assay; Potency, µM (series often up to 114 µM), without a hit: at the highest dose activity change, negative = inhibition, most hits filed as inhibitors; 1.2% of 390,000 active; AID 588591, 2011; also: % is scaled to controls: 0 for no effect and ±100 for the full control effect
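Pol eta (10 nM) was preincubated with compounds for 15 min at room temperature, after which fluorescent replication substrate (50 nM final) was added to start the reaction. Fluorescence was read kinetically at 0 and 10 min.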
Active calls of the source: *; [ ] = remark or other dose. Calls follow the shape of the dose curve; as a rule, active = well fitted curve in the direction sought with a large enough effect; inconclusive = small, poorly fitted or top-dose-only effect, or another doubt; inactive = no such curve, though single readings can be large; an effect the other way counts as inactive or inconclusive. Potency is read from the fitted curve at half-maximal effect.

For Cc1cccc(-n2nc3c(c2NC(=O)c2ccco2)CSC3)c1C the results were Pol beta inh inconclusive, Pol iota inh 14µM*, POLK inh 28µM*, TDP1 inh 2% and POLH inh 13µM*.
For O=C(CCCn1c(=O)c2sccc2n(Cc2ccc(F)cc2Cl)c1=O)NCc1ccc2c(c1)OCO2 the results were Pol beta inh 21%, Pol iota inh 17%, POLK inh -7%, TDP1 inh -2% and POLH inh -17%.
`COC(=O)c1cn(CCOc2ccccc2F)c2ccccc12` gave Pol beta inh 89µM*, Pol iota inh 0%, POLK inh -20%, TDP1 inh -6% and POLH inh -11%.
Screening Nc1ccc(S(=O)(=O)N2CCOCC2)cc1 returned Pol iota inh -14%, POLK inh 9% and TDP1 inh 1%.
Screening CCCCn1cc(S(=O)(=O)c2ccc(OC)cc2)c(=O)c2cc(F)c(F)cc21 returned Pol beta inh 2%, Pol iota inh 31%, POLK inh -18%, TDP1 inh 1% and POLH inh -13%.
For O=C(c1cccc(S(=O)(=O)NCc2ccccc2)c1)N1CCN(c2ccccc2)CC1 the results were Pol iota inh -22%, POLK inh 10%, TDP1 inh 0% and POLH inh -10%.
C=CCN=C1S/C(=C/c2cccc([N+](=O)[O-])c2)C(=O)N1CC=C was read as Pol beta inh 0%, Pol iota inh 6%, POLK inh -13%, TDP1 inh 7% and POLH inh -11%.
`COc1ccc2nc(N3CCCCC3)c(C#N)cc2c1` gave Pol beta inh 10%, Pol iota inh inconclusive, POLK inh -17%, TDP1 inh 40µM* and POLH inh -1%.
For CC[n+]1ccnc2ccccc21 the results were Pol iota inh -13% and POLK inh -24%.
CC(C)C(C)(C#N)NC(=O)CSc1nc2scc(-c3ccco3)c2c(=O)n1-c1ccccc1 (stereo not drawn) was read as Pol beta inh 28µM*, Pol iota inh inconclusive, POLK inh -4% and POLH inh -11%.
`Cc1cc(/C(N)=N/OC(=O)c2cccc(Cl)c2)no1` gave Pol beta inh 89µM*, Pol iota inh -33%[58.9 µM], POLK inh -11%, TDP1 inh 7% and POLH inh -12%.
For COc1ccc(OCC(=O)Nc2ccc3c(c2)nc(CCn2ccccc2=O)n3C)cc1 the results were Pol beta inh inconclusive, Pol iota inh 56µM*, POLK inh -31%, TDP1 inh 3% and POLH inh -5%.
For COc1cc(/C=C2/C(=N)N3C(SC)=NSC3=NC2=O)ccc1OC(=O)c1ccco1 the results were Pol beta inh 3%, Pol iota inh inconclusive, POLK inh -15%, TDP1 inh -4% and POLH inh -7%.
Screening CCCCc1nc2c(c3c1C[C@H](C)OC3)CN(S(=O)(=O)CCCC)CC2 returned TDP1 inh 6%[21 µM].
For Cc1ccc(/C=[N+](\[O-])c2ccc(N(C)C)cc2)c2nsnc12 the results were Pol beta inh inconclusive, Pol iota inh 50µM*, POLK inh -16%, TDP1 inh 8% and POLH inh -1%.
Cc1ccc(S(=O)(=O)c2c(O)cc(C)c(NS(=O)(=O)c3ccc(Br)cc3)c2C)cc1 was read as Pol beta inh 0%, Pol iota inh -14%, POLK inh -9% and POLH inh -20%.
Screening O=C(N/N=C/C(Br)=C\c1ccccc1)c1ccc2nc[nH]c2c1 returned Pol beta inh 13µM*, Pol iota inh inconclusive, POLK inh -16%, TDP1 inh 3% and POLH inh inconclusive.
For O=C(N/N=C\c1c(O)ccc2ccccc12)c1ccc(O)cc1 the results were Pol beta inh -3%, Pol iota inh 26%, POLK inh -21% and POLH inh -9%.
For O=C(CCc1ccccc1)N1CCN(c2ccc(F)cc2)CC1 the results were Pol beta inh -1%, Pol iota inh 13%, POLK inh 2%, TDP1 inh 7% and POLH inh -21%.
O=C(N/N=C/c1ccoc1)c1ccc(Br)cc1 was read as Pol beta inh 40µM*, Pol iota inh inconclusive, POLK inh -11%, TDP1 inh -9% and POLH inh -4%.
`CCc1cccc(NC(=O)Cn2nc(C)c3sc4ccccc4c3c2=O)c1` gave Pol beta inh 22µM*, Pol iota inh 89µM*, POLK inh -11%, TDP1 inh 3% and POLH inh 20%.
`CC(=O)c1cccc(S(=O)(=O)N2CCC(C(=O)OC3CCOC3=O)CC2)c1` (stereo not drawn) gave Pol iota inh inconclusive, POLK inh -23%, TDP1 inh -15%[56.1 µM] and POLH inh 45µM*.
`O=C(O)Cc1ccc(C(=O)CSc2ccccc2)s1` gave Pol beta inh 16µM*, Pol iota inh 25µM*, POLK inh inconclusive and POLH inh 20µM*.
`Clc1cccc(Cl)c1C1Nc2cccc3cccc(c23)N1` gave Pol beta inh -59%, Pol iota inh 35µM*, POLK inh -39%, TDP1 inh 11% and POLH inh -4%.
Screening COc1ccc(Nc2nc3c(S(=O)(=O)c4ccc(Br)cc4)nnn3c3ccsc23)c(OC)c1 returned Pol beta inh 8%, Pol iota inh -2%, POLK inh -4%, TDP1 inh 0% and POLH inh 11%.
O=C([O-])[C@@H]1[O][Sb+]([O][Sb+]2[O][C@H]([C@H](O)CO)[C@H](O)[C@H](C(=O)[O-])[O]2)[O][C@H]([C@H](O)CO)[C@@H]1O was read as POLK inh -7%[60.1 µM] and TDP1 inh 4%.
For O=c1cc(-c2cccc(O)c2O)oc2ccccc12 the results were POLK inh 13µM* and TDP1 inh 17%.
For O=C(CSc1nc2sc3c(c2c(=O)n1-c1ccccc1)CCCC3)N/N=C/c1ccccc1C(=O)O the results were Pol beta inh inconclusive, Pol iota inh inconclusive, POLK inh -2%, TDP1 inh 22µM* and POLH inh 50µM*.
COc1cc(-c2nn3c(-c4cc(-c5ccccc5)n[nH]4)nnc3s2)cc(OC)c1OC was read as Pol iota inh 2%, POLK inh -16% and TDP1 inh 1%.
O=C(O)c1ccc(CSc2nc(-c3ccc(Cl)cc3)cc(C(F)(F)F)n2)cc1 was read as Pol beta inh 89µM*, Pol iota inh inconclusive, POLK inh -13%, TDP1 inh -8% and POLH inh -7%.
`O=C(O)Cn1c(CCS(=O)(=O)c2ccc(Br)cc2)nc2ccccc21` gave Pol beta inh 14µM*, Pol iota inh 74%, POLK inh -36%, TDP1 inh -1% and POLH inh 20µM*.
Screening C#CCOCCOCCOCCNc1nc(N2CCN(C(=O)C(Cc3cc4ccccc4[nH]3)n3cc(C(N)C(C)CC)nn3)CC2)nc(N2CCN(C(=O)C(Cc3cc4ccccc4[nH]3)n3cc(C(N)C(C)CC)nn3)CC2)n1 (stereo not drawn) returned Pol beta inh 20µM*, Pol iota inh inconclusive, POLK inh 1%, TDP1 inh 6% and POLH inh -2%.
